In PubChem BioAssay (NCATS):
Values joined by “and” are separate entries in the source; they are usually repeats but may differ in a detail not shown here. Equal entries are not always repeated. Records with an inconclusive call do not appear. Active and inactive are the calls of the source. Unless noted, calls come from the whole dose curve; as a rule, active = well fitted curve in the direction sought with a large enough effect; inconclusive = small, poorly fitted or top-dose-only effect, or another doubt; inactive = no such curve, though single readings can be large; an effect the other way counts as inactive or inconclusive.

Key:
[1] = AP1 Signaling Pathway (AID 357; active = well fitted curve in either direction with a large enough effect, not every such curve was filed as active;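 note: ME-180 reporter cells stimulated with EGF at its EC50 level; % is set by controls: 0 for no effect and ±100 for the full control effect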)
In short: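 AP-1-bla ME-180 cells, Opti-MEM + 0.5% dialyzed FBS, plated overnight 37 °C. Cpd titration + EC50 EGF, 5 h 37 °C. CCF4 2.5 h RT; ex 405, em 460/530 ratio → %activity, AC50.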

[2] = NFAT Signaling Pathway (AID 444; active = well fitted curve in either direction with a large enough effect, not every such curve was filed as active;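 note: carbachol stimulus at about its EC50 of 1 µM final; % is set by controls: 0 for no effect and ±100 for the full control effect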); conditions: Jurkat NFAT-bla M1, carbachol, beta-lactamase ratio, 5 h
In short: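 Jurkat cells carrying an NFAT-driven β-lactamase reporter and co-transfected muscarinic M1 receptor were treated with compound plus carbachol (1 uM final, an EC50 level) for 5 h at 37 °C. CCF4 loading followed for 1 h at RT; 460/530 nm ratio gave %activity.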

[3] = Stat Signaling Pathway (AID 446; active = well fitted curve in either direction with a large enough effect, not every such curve was filed as active;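 note: ME-180 cervical cancer cells given 40 pM IL-6 alongside compound; SIE-controlled beta-lactamase reporter measured as 460/530 nm FRET emission ratio; % is set by controls: 0 for no effect and ±100 for the full control effect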)
In short: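 Reporter line: ME-180 cervical carcinoma, SIE-beta-lactamase. Treatment: compound with 40 pM IL-6, 5 hrs, 37 C, in low-serum OPTI-MEM with 10 mM HEPES pH 7.3. Detection: 460/530 nm fluorescence.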

[4] = biological target: Glucocorticoid receptor (Homo sapiens) (UniProt P04150); experiment: GR-GFP Redistribution (AID 450;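 active = compounds whose dose series gives a full or clear partial fitted curve of increased nuclear translocation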; note: potency is the fitted concentration of half-maximal effect); conditions: U2OS GR-GFP nuclear translocation, laser cytometry, 2 h
[5] = biological target: Glucocorticoid receptor (Homo sapiens) (UniProt P04150); experiment: GR-EFC Redistribution (AID 451; calls by dose curve; note: potency is the fitted concentration of half-maximal effect); conditions: CHO-K1 GR-EFC translocation, beta-gal luminescence, 2 h
In short: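 CHO-K1 cells stably expressing nuclear-localized β-gal enzyme acceptor and GR fused C-terminally to the enzyme donor fragment; ligand-driven nuclear translocation restores β-gal by complementation. Compounds titrated up to 46 uM final, 2 h at 37 °C; luminescence read.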

[6] = biological target: Mitogen-activated protein kinase 10 (Mus musculus) (UniProt Q61831); experiment: JNK3 AlphaScreen Assay (AID 530; active = well fitted curve in either direction with a large enough effect, not every such curve was filed as active;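 note: kinase came from lysate of stimulated human HepG2 cells; signal reports phosphorylation of biotinylated GST-cJun 1-79 at Ser73 with 10 µM ATP; % is set by controls: 0 for no effect and ±100 for the full control effect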)
In short: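 Inhibitors reduce antibody binding to phosphorylated biotin-cJun, lowering AlphaScreen luminescence. Lysates from HepG2 cells pre-activated by IL-1beta plus TNF-alpha supplied JNK3; compounds were titrated.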

[7] = biological target: 3',5'-cyclic-AMP phosphodiesterase 4B (Homo sapiens) (UniProt Q07343); experiment: qHTS Assay for Inhibitors of PDE-IV (AID 607; active = well fitted activation curve with a large enough effect in the main read-out, with a control signal flat, not every such curve was filed as active; note: % of control where 0% means no effect)
In short: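 Cell-based read-out of cAMP via a modified cyclic nucleotide-gated channel and membrane potential dye (535/590 nm) in HEK293 cells expressing PDE4 endogenously. Compounds tested up to 22.9 uM final; 100 uM RO 20-1724 reference.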

[8] = qHTS Assay for Lipid Storage Modulators (AID 1519; calls by dose curve); conditions: Drosophila S3 cells, BODIPY lipid droplet/cell ratio, laser cytometry, cells loaded with oleic acid; for activity change, negative = inhibition: at 25.7 µM (top of the series)
In short: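 Cells seeded at 5,000 per well were treated with compounds over a concentration series and loaded with oleic acid (400 uM, as added). Lipid droplet fluorescence (488 nm excitation, 500-530 nm channel) was read by laser-scanning cytometry and normalized to 20 uM Triacsin C.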

[9] = biological target: Ubiquitin carboxyl-terminal hydrolase 1 (Homo sapiens) (UniProt O94782); experiment: Inhibitors of USP1/UAF1: Pilot qHTS (AID 504865);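 note: rhodamine fluorescence freed from ubiquitin-rhodamine substrate followed over time; top concentration of the series differs between compounds; % is set by controls: 0 for no effect and ±100 for the full control effect; nearly all actives have a fitted effect of over 35% in size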
In short: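 In 50mM HEPES pH 7.8 containing 0.5mM EDTA, 1mM TCEP, 0.1 mg/ml BSA and 0.01% Tween-20, 1nM USP1/UAF1 is exposed to compound for 15 min, then Ub-Rho (150nM final) is added and fluorescence is read over time.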

[10] = S16 Schwann cell viability assay (CellTiter-Glo assay) (AID 624031);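 note: cellular ATP luminescence as a viability measure; plate controls were DMSO-treated cells for no effect and cell-free wells for full effect; nearly all actives have a fitted effect of over 70% in size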
In short: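 Luminescent ATP read-out (CellTiter-Glo) after 24 h compound exposure of native S16 rat Schwann cells at 37 °C. Signals were normalized between cell-free wells and DMSO-treated cells, set as 0% activity.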

[11] = qHTS profiling for inhibitors of Plasmodium falciparum proliferation (AID 504749); note: nearly all actives have a fitted effect of over 60% in size; note: potency is the fitted concentration of half-maximal effect;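 for activity, negative = inhibition: 0% = DMSO vehicle and full inhibition = artemisinin control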; conditions: P. falciparum in erythrocytes, SYBR Green DNA, 72 h
In short: (§1)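 Parasite proliferation within erythrocytes, 72 h exposure. Endpoint: SYBR Green I fluorescence after overnight lysis at room temperature. Controls: 0.29 uM artemisinin, DMSO.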

AS120 = experiment: as above; conditions: P. falciparum in erythrocytes, SYBR Green DNA, 72 h; series mostly up to 12.8 µM
In short: as §1

C2A = experiment: as above; conditions: P. falciparum in erythrocytes, SYBR Green DNA, 72 h; series mostly up to 12.8 µM
In short: as §1

CP238 = experiment: as above; conditions: P. falciparum in erythrocytes, SYBR Green DNA, 72 h; series mostly up to 12.8 µM
In short: as §1

FAB9 = experiment: as above; conditions: P. falciparum in erythrocytes, SYBR Green DNA, 72 h; series mostly up to 12.8 µM
In short: as §1

HB3 = experiment: as above; conditions: P. falciparum in erythrocytes, SYBR Green DNA, 72 h; series mostly up to 12.8 µM
In short: as §1

JCK = experiment: as above; conditions: P. falciparum in erythrocytes, SYBR Green DNA, 72 h; series mostly up to 12.8 µM
In short: as §1

PAD = experiment: as above; conditions: P. falciparum in erythrocytes, SYBR Green DNA, 72 h; series mostly up to 12.8 µM
In short: as §1

CP237 = experiment: as above; conditions: P. falciparum in erythrocytes, SYBR Green DNA, 72 h; series mostly up to 12.8 µM
In short: as §1

CP252 = experiment: as above; conditions: P. falciparum in erythrocytes, SYBR Green DNA, 72 h; series mostly up to 12.8 µM
In short: as §1

[12] = at 17.2 µM (top of the series) unless noted
[13] = measured here: cell count channel max response
[14] = measured here: lipid channel max response
[15] = at 12.8 µM (top of the series), parasite line A
[16] = at 12.8 µM (top of the series), parasite line B
[17] = at 28.7 µM (top of the series), parasite line A
[18] = at 28.7 µM (top of the series), parasite line B

3',5'-cyclic-AMP phosphodiesterase 4B (Homo sapiens), sequence (Q07343 whole entry, looked up): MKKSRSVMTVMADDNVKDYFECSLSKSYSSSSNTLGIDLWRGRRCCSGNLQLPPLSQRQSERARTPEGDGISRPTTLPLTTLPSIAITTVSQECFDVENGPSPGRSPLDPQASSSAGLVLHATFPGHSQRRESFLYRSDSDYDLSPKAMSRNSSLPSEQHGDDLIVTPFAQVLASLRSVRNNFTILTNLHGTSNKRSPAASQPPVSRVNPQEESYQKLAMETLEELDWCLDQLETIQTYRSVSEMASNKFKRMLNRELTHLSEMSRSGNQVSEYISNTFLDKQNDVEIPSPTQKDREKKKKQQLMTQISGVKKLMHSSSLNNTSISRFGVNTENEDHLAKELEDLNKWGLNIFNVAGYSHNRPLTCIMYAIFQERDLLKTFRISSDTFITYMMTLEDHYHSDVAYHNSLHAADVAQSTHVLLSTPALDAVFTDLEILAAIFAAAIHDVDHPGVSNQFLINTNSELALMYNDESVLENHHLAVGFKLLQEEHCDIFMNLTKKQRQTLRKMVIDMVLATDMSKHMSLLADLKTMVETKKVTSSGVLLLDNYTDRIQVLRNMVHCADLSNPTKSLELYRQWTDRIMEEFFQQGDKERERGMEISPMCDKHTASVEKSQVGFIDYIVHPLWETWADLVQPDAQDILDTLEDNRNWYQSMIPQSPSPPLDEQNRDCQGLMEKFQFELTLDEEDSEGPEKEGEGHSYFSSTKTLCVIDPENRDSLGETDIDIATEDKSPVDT
Glucocorticoid receptor (Homo sapiens), sequence (P04150 whole entry, looked up, the tested form may be a part): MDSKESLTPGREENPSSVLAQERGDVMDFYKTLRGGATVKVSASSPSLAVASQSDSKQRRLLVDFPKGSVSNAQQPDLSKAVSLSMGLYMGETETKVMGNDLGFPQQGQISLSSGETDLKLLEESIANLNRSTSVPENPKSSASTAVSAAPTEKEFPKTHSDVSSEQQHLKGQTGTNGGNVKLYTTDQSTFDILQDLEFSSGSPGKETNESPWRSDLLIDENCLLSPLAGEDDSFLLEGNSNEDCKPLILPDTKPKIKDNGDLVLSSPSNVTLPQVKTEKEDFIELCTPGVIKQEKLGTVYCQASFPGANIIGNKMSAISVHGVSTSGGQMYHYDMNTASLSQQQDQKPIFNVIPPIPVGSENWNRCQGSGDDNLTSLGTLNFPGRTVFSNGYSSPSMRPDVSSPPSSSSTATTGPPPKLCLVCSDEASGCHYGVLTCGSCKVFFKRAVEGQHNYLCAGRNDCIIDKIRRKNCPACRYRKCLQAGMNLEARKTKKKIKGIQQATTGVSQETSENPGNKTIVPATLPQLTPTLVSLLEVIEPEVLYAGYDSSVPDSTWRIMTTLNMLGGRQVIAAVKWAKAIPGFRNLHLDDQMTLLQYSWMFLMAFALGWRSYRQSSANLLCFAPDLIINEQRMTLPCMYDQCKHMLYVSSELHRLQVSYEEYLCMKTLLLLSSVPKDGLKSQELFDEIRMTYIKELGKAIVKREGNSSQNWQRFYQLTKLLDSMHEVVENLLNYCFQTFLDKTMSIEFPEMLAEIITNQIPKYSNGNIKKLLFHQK
Ubiquitin carboxyl-terminal hydrolase 1 (Homo sapiens), sequence (O94782 whole entry, looked up): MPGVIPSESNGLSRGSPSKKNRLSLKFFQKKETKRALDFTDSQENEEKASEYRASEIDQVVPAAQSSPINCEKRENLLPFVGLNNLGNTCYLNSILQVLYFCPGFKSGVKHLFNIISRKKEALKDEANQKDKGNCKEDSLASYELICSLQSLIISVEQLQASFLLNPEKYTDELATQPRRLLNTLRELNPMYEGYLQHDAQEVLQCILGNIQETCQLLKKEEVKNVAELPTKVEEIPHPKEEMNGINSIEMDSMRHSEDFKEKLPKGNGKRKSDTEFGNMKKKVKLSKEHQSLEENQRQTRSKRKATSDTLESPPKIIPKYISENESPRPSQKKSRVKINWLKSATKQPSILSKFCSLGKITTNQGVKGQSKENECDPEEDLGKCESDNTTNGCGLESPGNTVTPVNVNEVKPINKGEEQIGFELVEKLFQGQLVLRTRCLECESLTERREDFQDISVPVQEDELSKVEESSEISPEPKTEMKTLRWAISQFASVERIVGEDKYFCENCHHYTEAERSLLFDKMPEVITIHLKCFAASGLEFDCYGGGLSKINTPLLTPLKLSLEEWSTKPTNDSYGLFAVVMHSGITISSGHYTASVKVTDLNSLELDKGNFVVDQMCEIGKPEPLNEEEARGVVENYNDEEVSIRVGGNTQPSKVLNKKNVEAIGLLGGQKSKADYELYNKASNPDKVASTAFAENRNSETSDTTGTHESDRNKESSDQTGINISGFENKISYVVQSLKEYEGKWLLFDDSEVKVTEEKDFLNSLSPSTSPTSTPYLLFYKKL

CO[C@H]1[C@H](O[C@H]2O[C@@H](C)[C@@H](O[C@@H]3C[C@](C)(O)[C@H](O)[C@H](C)O3)[C@@H](N(C)C)[C@@H]2O)[C@@H](CC=O)C[C@@H](C)[C@@H](O[C@H]2CC[C@H](N(C)C)[C@H](C)O2)/C=C\C=C/C[C@@H](C)OC(=O)C[C@H]1O
-16.8%: max response [8, 14]
-9.34%: max response [8, 13]
inactive: outcome [1] | activity change, negative = inhibition [2, 12] 7.86% | outcome [3] | Potency [4] > 20.6 µM | Potency [5] > 20.6 µM | Potency [6] | outcome [7] | activity change, negative = inhibition [8] -1.68% | Potency [9] | outcome [10] | activity, negative = inhibition [11, 15] -18% | Potency (AS120) | Potency (C2A) | Potency (CP238) | Potency (FAB9) | Potency (HB3) | Potency (JCK) | Potency (PAD)

CN[C@H]1[C@H](O)[C@@H](O[C@@H]2[C@H](O)[C@@H](O[C@H]3OC(CN)=CC[C@H]3N)[C@@H](N)C[C@H]2N)OC[C@@]1(C)O
-0.476%: max response [8, 14]
inactive: outcome [1] | activity change, negative = inhibition [2, 12] -17.3% | outcome [3] | Potency [4] > 20.6 µM | Potency [5] > 20.6 µM | Potency [6] | outcome [7] | activity change, negative = inhibition [8] 0.656% | Potency [9] | outcome [10] | activity, negative = inhibition [11, 15] 3.71% | activity, negative = inhibition [11, 16] 6.19% | Potency (AS120) | Potency (C2A) | Potency (CP237) | Potency (CP238) | Potency (CP252) | Potency (FAB9) | Potency (HB3) | Potency (JCK) | Potency (PAD)
-1.73%: max response [8, 13]

CCOC(=O)[C@H](CCc1ccccc1)N[C@@H](C)C(=O)N1[C@H](C(=O)O)C[C@H]2CCC[C@@H]21
-8.48%: max response [8, 13]
inactive: outcome [1] | activity change, negative = inhibition [2, 12] -18.7% | outcome [3] | Potency [4] > 20.6 µM | Potency [5] > 20.6 µM | outcome [7] | activity change, negative = inhibition [8] -3.49% | outcome [10] | activity, negative = inhibition [11, 17] 14.3% | activity, negative = inhibition [11, 18] 4.68% | Potency (AS120) | Potency (C2A) | Potency (CP237) | Potency (CP238) | Potency (CP252) | Potency (FAB9) | Potency (HB3) | Potency (JCK) | Potency (PAD)
-7.94%: max response [8, 14]

CC(=O)O[C@@H]1C(=O)[C@@]2(C)[C@H](O)C[C@H]3OC[C@]3(OC(C)=O)[C@@H]2[C@H](OC(=O)c2ccccc2)[C@@]2(O)C[C@H](OC(=O)[C@@H](O)[C@@H](NC(=O)c3ccccc3)c3ccccc3)C(C)=C1C2(C)C (stereo in doubt)
-13.6%: max response [8, 14]
-5.62%: max response [8, 13]
inactive: outcome [1] | activity change, negative = inhibition ([2]; at 17.2 µM (top of the series)) 6.42% | activity change, negative = inhibition ([2]; at 38 µM (top of the series)) 6.57% | outcome [3] | Potency [4] > 46 µM and > 20.6 µM | Potency [5] > 46 µM and > 20.6 µM | Potency [6] | outcome [7] | activity change, negative = inhibition [8] -8.68%

C[C@H]1CS(=O)(=O)CCN1/N=C\c1ccc([N+](=O)[O-])o1
inactive: outcome [1] | activity change, negative = inhibition [2, 12] 1.33% | outcome [3] | Potency [4] > 20.6 µM | Potency [5] > 20.6 µM | Potency [6] | outcome [7] | activity change, negative = inhibition [8] -3.89% | Potency [9] | activity, negative = inhibition [11, 15] -17.9% | activity, negative = inhibition [11, 16] -12.5% | Potency (AS120) | Potency (C2A) | Potency (CP237) | Potency (CP238) | Potency (CP252) | Potency (FAB9) | Potency (HB3) | Potency (JCK) | Potency (PAD)
-17.6%: max response [8, 14]
-15.4%: max response [8, 13]

CN(C)CCCO[C@H]1[C@@H]2OC(C)(C)O[C@@H]2O[C@@H]1[C@H](O)CO
-0.368%: max response [8, 14]
inactive: outcome [1] | activity change, negative = inhibition [2, 12] -2.11% | outcome [3] | Potency [4] > 20.6 µM | Potency [5] > 20.6 µM | Potency [6] | outcome [7] | activity change, negative = inhibition [8] 0.679% | Potency [9]
-1.4%: max response [8, 13]

C[C@@H]1O[C@H](O[C@@H]2\C=C/C=C\C=C/C=C\C[C@H](C)OC(=O)/C=C\[C@H]3O[C@@H]3C[C@H](O)C[C@]3(O)C[C@@H](O)[C@@H](C(=O)O)[C@H](C2)O3)[C@@H](O)[C@H](N)[C@@H]1O (stereo in doubt)
0.155%: max response [8, 14]
-4.86%: max response [8, 13]
inactive: outcome [1] | activity change, negative = inhibition [2, 12] -3.9% | outcome [3] | Potency [4] > 20.6 µM | Potency [5] > 20.6 µM | outcome [7] | activity change, negative = inhibition [8] 2.21% | Potency [9] | outcome [10] | activity, negative = inhibition [11, 17] 9.05% | activity, negative = inhibition [11, 18] 8% | Potency (AS120) | Potency (C2A) | Potency (CP237) | Potency (CP238) | Potency (CP252) | Potency (FAB9) | Potency (HB3) | Potency (JCK) | Potency (PAD)

Cn1nnnc1SCC1=C(C(=O)O)N2C(=O)[C@@H](NC(=O)[C@@H](O)c3ccccc3)[C@@H]2SC1
-4.52%: max response [8, 13]
-13.8%: max response [8, 14]
inactive: outcome [1] | activity change, negative = inhibition [2, 12] -2.02% | outcome [3] | Potency [4] > 20.6 µM | Potency [5] > 20.6 µM | Potency [6] | outcome [7] | activity change, negative = inhibition [8] 2.73% | Potency [9] | outcome [10] | activity, negative = inhibition [11, 15] 11.7% | activity, negative = inhibition [11, 16] 11% | Potency (AS120) | Potency (C2A) | Potency (CP237) | Potency (CP238) | Potency (CP252) | Potency (FAB9) | Potency (HB3) | Potency (JCK) | Potency (PAD)

S=C(NC1CCCCC1)N1CCC([C@H]2C=NC=N2)CC1
2.69%: max response [8, 14]
-0.275%: max response [8, 13]
inactive: outcome [1] | activity change, negative = inhibition [2, 12] -11% | outcome [3] | Potency [4] > 20.6 µM | Potency [5] > 20.6 µM | Potency [6] | outcome [7] | activity change, negative = inhibition [8] 2.27% | Potency [9]

Cc1ccc2c(c1)c1c3n2CCN[C@H]3CCC1
-5.65%: max response [8, 13]
-6.69%: max response [8, 14]
active: Potency (CP237) 12.6 µM
inactive: outcome [1] | activity change, negative = inhibition [2, 12] -11.2% | outcome [3] | Potency [4] > 20.6 µM and > 46 µM | Potency [5] > 20.6 µM and > 46 µM | Potency [6] | outcome [7] | activity change, negative = inhibition [8] -2.69% | Potency [9] | activity, negative = inhibition [11, 17] -1.32% | activity, negative = inhibition [11, 18] 1.18% | Potency (AS120) | Potency (C2A) | Potency (CP238) | Potency (CP252) | Potency (FAB9) | Potency (HB3) | Potency (JCK)
